PubChem BioAssay (NCI)
This is part of a sample that, as a whole, favours compounds with a hit. Of some 83,000 tested, about 20% had one in any assay.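 Cells were grown in 96-well plates and exposed to the test compound at a single concentration for 48 hours; results are reported as percent growth, with values below 10 considered active.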 A number with no mark means an inactive call. Calls of active or inactive are those of the source.

What follows are compounds tested on MDA-MB-468 breast (assay: NCI-60 one-dose screen, 48 h (100 = growth as untreated, 0 = no growth, -100 = all killed)). Details: 10 µM unless noted.

Going from `NC(N)=NS(=O)(=O)c1ccc(Nc2ccc3nnc(-c4ccncc4)n3n2)cc1` to `NS(=O)(=O)c1ccc(-n2nc(-c3ccccc3)ccc2=O)cc1`, the growth rises from 96.6% to 104%.

Compared with `CNC(=O)c1c(NC(=O)c2ccc(C(C)C)cc2)sc2c(CN(C)C)c(O)ccc12`, `O=C(CSc1nc2sc3c(c2c(=O)n1-c1ccc(Cl)cc1)CCCC3)N/N=C/c1ccc(F)cc1` is higher in growth: 86.3% for the first, 129% for the second.

Going from `CC(=O)c1cccs1` to `O=C(c1ccccc1)C(Br)[N+](=O)[O-]` (configuration not stated), the growth rises from 105% to 114%.

Going from `CCn1c(=O)c(C(=O)NCCCO)c(O)c2ccccc21` to `C[C@H]1c2[nH]c3ccccc3c2C[C@H]2C(=O)N(CCCCCCC(=O)NO)CC(=O)N21`, the growth falls from 112% to 60.3%.

First: N/C(=N\S(=O)(=O)c1ccccc1)Nc1nc2ccccc2s1
Second: O=C(N/N=C/c1cc2ccccc2n2nnnc12)Nc1ccccc1
The growth of the first is lower: 91% for the first, 98.3% for the second.

Compared with `COc1cccc(COc2ccc(/C=C3/C(=O)Nc4cc(Cl)ccc43)cc2)c1`, `COc1ccc(-c2nn(-c3ccccc3)cc2/C=C2\SC(=O)NC2=O)cc1` is higher in growth: 85.1% for the first, 107% for the second.

Compared with `O=C1N/C(=N/O)S/C1=C/c1cn(-c2ccccc2)nc1-c1ccccc1`, `COc1ccc(NC(=O)CSc2nc3ccccc3c(=O)n2CCc2ccccc2)cc1` is higher in growth: 84.6% for the first, 87.7% for the second.

First: CCCCCCCCCCC[C@@H](C[C@H]1OC(=O)[C@H]1CCCCCC)OC(=O)[C@@H](CC(C)C)NC=O
Second: CCCCCCCC(=O)SCC/C=C/[C@@H]1CC(=O)NCc2cccc(n2)CN(Cc2ccc(Cl)cc2)CC(=O)N[C@@H](C(C)C)C(=O)O1
The growth of the first is higher: 101% for the first, 44.6% for the second.

Compared with `O=c1c2cc(F)cc(Cl)c2sc2c(Cl)nc3ccccc3c12`, `COc1cccc(-n2cc(-c3nc(Cl)c4ccccc4n3)nn2)c1` is higher in growth: 99% for the first, 117% for the second.

Compared with `C[C@@H]1CC[C@@H]2[C@@H]1[C@H](OC(=O)/C=C/c1ccccc1)[C@]1(c3ccccc3)C[C@@H](OC(=O)CO)[C@@]2(C)O1`, `COc1cc(/C=C/C(=O)/C=C/c2ccc(-n3ccnc3C)cc2)ccc1O` is lower in growth: 87.5% for the first, 24.4% for the second.

First: N#Cc1nnn(-c2ccc(S(N)(=O)=O)cc2)c1NCC(=O)c1ccccc1
Second: O=C(N/N=C/c1cccnc1)c1ccccc1Nc1cccc(C(F)(F)F)c1
The growth of the first is higher: 96.7% for the first, 74.5% for the second.

Compared with `COC(=O)C1C(O)C(C)C(O)C(C)C=C(C)C2=C3C(=C(C)C(=O)c4c(O)c(c(C)c(OC(C)=O)c43)NC(=O)C(C)=C/C=C\C(C)C(O)C(C)C1O)OCO2` (configuration not stated), `COc1cc(-c2c3c(c(Br)n2Cc2ccccc2)-c2nc(N)sc2CC3)cc(OC)c1OC` is lower in growth: 106% for the first, 73.4% for the second.

Compared with `O=C1NCC(Nc2ccc(Br)cc2Cl)C(=O)N1` (configuration not stated), `Nc1c(C(=O)Nc2cccc([N+](=O)[O-])c2)sc2nc3c(cc12)C(O)CCC3` (configuration not stated) is lower in growth: 124% for the first, 53.5% for the second.

Compared with `CCCC1C(C(=O)OCC)=C(N)Oc2cc(O)ccc21` (configuration not stated), `COc1ccc(-c2cn(Cc3cc4ccccc4s3)nn2)cc1OCCN1CCCCC1` is lower in growth: 110% for the first, 63.8% for the second.

For `O=C1/C(=C\c2ccc(F)cc2)CN(C(=O)c2ccccc2)C/C1=C\c1ccc(F)cc1`, the growth was 5.47% (active).
In the case of `C=C1C(=O)O[C@H]2[C@H]1CC/C(CNC(=O)/C=C/c1ccccc1)=C\CC[C@@]1(C)O[C@@H]21`, the growth is reported as -30.2% (active).
For `CCCc1cc2cc(-n3nc(C)c4c3CC(C)(C)CC4=O)cc(NC3CCC(O)CC3)c2c(=O)[nH]1` (configuration not stated), the growth was -0.951% (active).
For `Cc1ccc2nc3ccccc3c(NCc3ccc(Cl)cc3)c2c1`, the growth was -21.7% (active).
`Cc1ccc(-c2nc([P+](c3ccccc3)(c3ccccc3)c3ccccc3)c(N3CCOCC3)o2)cc1` was tested, and the growth was -27.6% (active).
For `c1ccc(C(=NNc2nc3ccccc3o2)c2ccccn2)nc1`, the growth was -27.4% (active).
For `NS(=O)(=O)c1ccc(CCN=C=S)cc1`, the growth was -6.54% (active).
`CCN=C1C=CC(=C(c2ccc(N)cc2)c2ccc(N(CC)CC)c(C)c2)C=C1` was tested, and the growth was -32.9% (active).
With `CC[C@]12C=CCN3CC[C@@]4(c5ccc(OC)cc5N(C)[C@H]4[C@@](O)(C(=O)OC)[C@@H]1OC(=O)CCC(=O)N[C@H](Cc1c[nH]c4ccccc14)C(=O)OC)[C@@H]32` the growth was -42.6% [100 µM] (active).
